Here are results for 56 compounds from PubChem BioAssay AID588689 (Southern Research Specialized Biocontainment Screening …, 2011).

This assay deals with Genome polyprotein (Dengue virus type 2 (strain 16681-PDK53)) (UniProt P29991). Description: Dengue-2 NS5 methyltransferase inhibitors, primary screen, biochemical, confirmation dose response (AID 588689). Particulars: Dengue-2 NS5 methyltransferase capping enzyme assay, at 25 µM, stronger effect = higher value.
The mark [1] stands for this setting: measured here: pilot screen replicate inhibition.

About 1,000 (0.29%) of roughly 340,000 compounds were called active. No stated cut-off is given here; in the data, inconclusive means inhibition above about 29% without an active follow-up result; inactive means below that. Only a sample is shown. Results with a measured potency or affinity are listed apart.

For `COc1cccc(/C=C2/NC(=O)N(CC(=O)Nc3ccc(C)cc3)C2=O)c1OCc1cccc(C(=O)O)c1`, the inhibition (usually the change of the read-out against control, counted positive when it falls) was -3.96% (inactive).
With `Cc1ccc2nc(-c3ccccc3)cc(C(=O)N3CCc4ccccc4C3)c2c1`, the inhibition was -5.47% (inactive).
On the same count and under the same terms, in the case of `NC(N)=N/N=C/c1ccc(OCc2ccccc2Cl)cc1` it was -0.7% (inactive); in that of `Cc1ccc(-c2nc3c(c(=O)c4ccccc4n3C)c(=O)n2-c2ccc(F)cc2)cc1`, 0.78% (inactive); in that of `CCc1ccc(C(=O)C(C)OC(=O)c2nc3nc(C)cc(C)n3n2)cc1` (stereo not drawn), -7.33% (inactive).
For `COc1cc(/C=C2/C(=O)NN(c3ccc(F)cc3)C2=O)cc(Cl)c1O`, the inhibition is -28% (inactive).
As to `O=C1NN(c2ccccc2)C(=O)/C1=C\c1ccccc1`, the inhibition is 8.92% (inactive).
On to `C#CCOc1ccc(/C=C2/C(=O)NN(c3ccc(F)cc3)C2=O)cc1OC`, for which the inhibition is 14.3% (inactive).
Turning to `O=C1NN(c2ccccc2)C(=O)C1=Cc1ccccc1`, the inhibition is 25.9% (inactive).
Take `COc1ccc2oc(C(=O)OCC(=O)N(C)C3CCS(=O)(=O)C3)c(C)c2c1` (stereo not drawn): the inhibition was -8.65% (inactive).
On to `O=C(CNC(=O)c1ccc(F)cc1)N/N=C/c1cn[nH]c1-c1ccccc1`, for which the inhibition was -12.6% (inactive).
In the case of `CN(CC(=O)Nc1ccc(F)cc1)C(=O)CSc1nncs1`, the inhibition is -2.59% (inactive).
Take `CCCCC(=O)Nc1nnc(-c2ccco2)o1`: the inhibition was 1.48% (inactive).
Turning to `CCNS(=O)(=O)c1ccc(NC(=O)Nc2ccc3c(c2)OCO3)cc1`, the inhibition was -8.45% (inactive).
As for `Cc1c(F)cccc1NS(=O)(=O)c1ccc2c(c1)c(C)cc(=O)n2C`, the inhibition is -4.58% (inactive).
With `CN1CCN(C2=C(NS(=O)(=O)c3ccccc3)C(=O)c3ccccc3C2=O)CC1`, the inhibition was 7.03% (inactive).
Consider `NC(=O)C1CCN(C2=C(NS(=O)(=O)c3ccccc3)C(=O)c3ccccc3C2=O)CC1`, for which the inhibition is 0.77% (inactive).
In the case of `NC(=O)C1CCN(C2=C(NS(=O)(=O)c3ccc(Cl)cc3)C(=O)c3ccccc3C2=O)CC1`, the inhibition is 7.95% (inactive).
Regarding `O=C1C(Cl)=C(NCCN2CCOCC2)C(=O)c2ccccc21`, the inhibition was 4.52% (inactive).
For `O=C1C(Cl)=C(NCCCN2CCOCC2)C(=O)c2ccccc21`, the inhibition was 17% (inactive).
For `O=C1C(Cl)=C(N2CCN(c3ccccc3[N+](=O)[O-])CC2)C(=O)c2ccccc21`, the inhibition was 3.21% (inactive).
Turning to `Cc1ccc(C=NNc2ccc([N+](=O)[O-])cn2)cc1`, the inhibition was -5.44% (inactive).
As to `O=S(=O)(c1cc(Cl)ccc1Cl)N1CC2CCCN2c2ccc(C(F)(F)F)cc21` (stereo not drawn), the inhibition was -10.5% (inactive).
For `Cc1ccc2cc(CCNC(=O)c3cccc([N+](=O)[O-])c3)c(=O)[nH]c2c1C`, the inhibition is 2.58% (inactive).
On the same count and under the same terms, in the case of `CCCn1c(=O)c2ccccc2n2c(SCC(=O)c3ccc(CC)cc3)nnc12` it was -1.12% (inactive); in that of `Cc1cc(CN2CCCC(CNC(=O)c3ccc(F)cc3)C2)cc(C)c1O` (stereo not drawn), -7.66% (inactive).
As to `C=CCOc1cccc(C2C(C(=O)c3ccc(C)o3)=C(O)C(=O)N2CCN(C)C)c1` (stereo not drawn), the inhibition is -3.18% (inactive).
The same measure, in the same setting: for `COc1ccc(C2C(C(C)=O)=C(O)C(=O)N2c2ccccn2)cc1` (stereo not drawn) the value was 0.65% (inactive).
On to `Cc1cc(N2C(=O)C(O)=C(C(=O)c3cc4ccccc4o3)C2c2cccc(Br)c2)no1` (stereo not drawn), for which the inhibition was 5.32% (inactive).
For `C=CCOc1cccc(C2C(C(=O)c3ccc(C)o3)=C(O)C(=O)N2Cc2ccncc2)c1` (stereo not drawn), the inhibition is -1.6% (inactive).
With `CCCOc1ccc(/C(O)=C2\C(=O)C(=O)N(c3ccccn3)C2c2ccccc2F)cc1C` (stereo not drawn), the inhibition is 22.2% (inactive).
On to `COc1cccc(C2C(C(=O)c3cc4ccccc4o3)=C(O)C(=O)N2c2cc(C)on2)c1` (stereo not drawn), for which the inhibition is 11.6% (inactive).
On the same count and under the same terms, for `CCCOc1ccc(C2C(C(=O)c3cc4ccccc4o3)=C(O)C(=O)N2c2cc(C)on2)cc1OC` (stereo not drawn) the value was -3.55% (inactive); for `CCCOc1ccc(C2C(C(=O)c3cc4ccccc4o3)=C(O)C(=O)N2c2cc(C)on2)cc1` (stereo not drawn), 27.6% (inactive).
Consider `COc1cc(C2CC(=O)Oc3cc(O)ccc32)cc(OC)c1OC` (stereo not drawn), for which the inhibition was 1.65% (inactive). For the same compound, under setting [1], the inhibition stood at 3.63%.
With `C=CCN1CCN(C(c2cc(OC)ccc2OC)c2nnnn2CC2CCCO2)CC1` (stereo not drawn), the inhibition is 1.37% (inactive).
Turning to `COc1ccc(-c2ccc(=O)n(Cc3ccccc3)n2)cc1`, the inhibition was -0.78% (inactive).
Consider `C=CCn1c(CC(C)(C)C)nc2ccccc21`, for which the inhibition is -5.1% (inactive).
In the case of `Cc1ccc(S(=O)(=O)N2CCCN(C(=O)c3ccc(-n4nccc4C)cc3)CC2)cc1`, the inhibition is -5.13% (inactive).
Regarding `CCOC(=O)C1CCCN(C(=O)/C(=C/c2ccco2)NC(=O)c2ccccc2)C1` (stereo not drawn), the inhibition was -14.3% (inactive).
With `CC[n+]1c(/C=C(\C)OC)sc2ccccc21`, the inhibition was 2.92% (inactive).
Turning to `O=C(COC(=O)/C=C/c1ccccc1Cl)NC(=O)NC1CCCC1`, the inhibition was -7.24% (inactive).
Take `COCCNC(=O)CN1C(=O)CSc2ccc(S(=O)(=O)N3CCOCC3)cc21`: the inhibition is 0.89% (inactive).
Same read-out and setting: in the case of `COc1ccc(C(=O)N2CCN(c3ccc(NC(=O)c4ccco4)cc3)CC2)cc1` it was 0% (inactive).
`COc1cc(O)c2c(c1)OC(C)(C)CC2=O`: the inhibition is -2.94% (inactive).
For `CC1(C)CC(=O)c2c(O)cc(O)cc2O1`, the inhibition is -4.17% (inactive).
As to `N#CCCN(C(=O)COC(=O)CNS(=O)(=O)c1ccc2ccccc2c1)c1ccccc1`, the inhibition was 1.1% (inactive).
On to `N#CCc1ccc(NC(=O)Cn2c(=O)oc3ccccc32)cc1`, for which the inhibition is -3.26% (inactive). Besides, the inhibition under setting [1] was -4.87%.
In the case of `COc1ccc(S(=O)(=O)N2CCCC2)c(Cl)c1Cl`, the inhibition is -8.19% (inactive).
In the case of `CCC1CCc2c(sc(NC(=O)C3CC=CCC3C(=O)O)c2C#N)C1` (stereo not drawn), the inhibition was 27.5% (inactive).
On the same count and under the same terms, in the case of `N#Cc1c(NC(=O)C2CC=CCC2C(=O)O)sc2c1CCCCCC2` (stereo not drawn) it was 5.78% (inactive); in that of `CC1CCc2c(sc(NC(=O)c3ccccc3C(=O)O)c2C#N)C1` (stereo not drawn), -0.74% (inactive); in that of `CCC(C)(C)C1CCc2c(sc(NC(=O)c3ccoc3C)c2C(N)=O)C1` (stereo not drawn), -3.22% (inactive).
`COc1ccc(-c2cc(C(=O)Nc3sc4c(c3C#N)CCCC4)c3ccccc3n2)cc1OC`: the inhibition was -4.06% (inactive).
`COc1ccc(OC)c(-c2cc(C(=O)Nc3sc4c(c3C#N)CCC(C)C4)c3ccccc3n2)c1` (stereo not drawn): the inhibition is -5.61% (inactive).
Regarding `CCOc1ccc(-c2cccc(NC(=O)COc3ccc(Cl)cc3)c2)nn1`, the inhibition was -5.43% (inactive).
